TWEAK-Fn14 inh: inhibitors of TWEAK-Fn14 interaction signaling | AID 1159606 | 2% of 360,000 active | inhibition, % at 10 µM | TWEAK-stimulated Fn14 reporter cells, luciferase luminescence, 8 h; in the data active = inhibition above about 50%
EBV LMP1 NFkB: inhibitors of Epstein-Barr LMP1-induced NF-kappaB reporter | LMP1-induced NF-kappaB luciferase reporter cells, luminescence | inhibition, % at 12.5 µM | 0.69% of 350,000 active | AID 504558; in the data active = inhibition above about 41%; inconclusive = no clear call, values can overlap the other calls;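 note: 0% = neutral control wells and 100% = reference inhibitor control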
TROY NFkB inh: inhibitors of TROY-dependent NF-kB signaling. AID 1347056. inhibition, % at 10 µM. 0.98% of 360,000 active. Q293 LMP1-TROYcd NF-kB luciferase reporter, 4 h;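 active = compounds whose plate-normalised and pattern-corrected inhibition of the luciferase reporter signal at the single screening dose is 50% or more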
LGR2 inh: inhibitors of bursicon-induced Drosophila LGR2 receptor cAMP signaling. HEK293 LGR2, CRE-luciferase, bursicon-stimulated, 4 h. inhibition, % at 9.99 µM. 0.35% of 380,000 active;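 active = drop in luminescence signal, shown as inhibition above about 50% in the replicate tests, limit read from the data, passing the limit was not always enough; inconclusive = probably only some replicates passing the limit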;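 note: agonist challenge used bursicon conditioned medium at about half maximal strength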
HSF1 inhib: HSF1 inhibition; NIH3T3-HGL HSE-luciferase, MG132-induced, luminescence 8 h; stronger effect = lower value; activity change, negative = inhibition, % at 7.5 µM (by protocol); 0.77% of 300,000 active;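 active = more than half of replicate wells show activity change below -50%, luminescence cut by over half; inconclusive = some wells, but at most half, below -50%; inactive = no replicate well below -50%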;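 note: luciferase reports HSF-1 transcriptional activity via heat shock element; 0% = median of DMSO wells and -100% = zero luminescence signal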
HSF-1 act: increases HSF-1 driven luciferase reporter signal. activation, % at 9 µM. NIH3T3-HGL HSF-1 luciferase reporter, MG132, 8 h; 100% = twice DMSO control signal. 1.7% of 300,000 active;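 active = mean replicate activation of at least 50% with a set share of replicates each reaching 50%; inconclusive = only one of those two conditions met; inactive = mean below 50% and too few replicates reaching it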;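 note: 0% = median of the neutral control wells and 100% = twice that signal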
An asterisk follows results filed as active; ? = inconclusive; nt = no result given. Only some compounds are listed: those with a hit (about 3.6% of all), similar ones and a draw of the others.

SMILES	TWEAK-Fn14 inh	EBV LMP1 NFkB	TROY NFkB inh	LGR2 inh	HSF1 inhib	HSF-1 act
N/C(=N\OC(=O)COc1ccc(Br)cc1Cl)c1ccncc1	-9	-22	-48	-22	nt	nt
N=c1cc(C2(O)CCCCC2)n2c(nc3ccccc32)s1	64*	6	27	nt	-7	17
Cc1ccc(S(=O)(=O)N(C)C[C@@H]2OCCCC[C@H](C)Oc3ccc(NC(=O)C4CCCCC4)cc3C(=O)N([C@H](C)CO)C[C@H]2C)cc1	nt	nt	nt	0	nt	nt
COc1ccc(OCC(O)CN2CCN(Cc3ccc4c(c3)OCO4)CC2)cc1 (stereo unspecified)	-2	6	4	7	-1	-12
N#CC1=C(N)C(C#N)(C#N)C(c2cccnc2)C2CC(c3ccccc3)CC=C12 (stereo unspecified)	61*	55*	10	nt	-55*	-66
CCCCN(C(=O)CSc1nn(-c2ccc(F)cc2)c(=S)s1)c1c(N)n(CCCC)c(=O)[nH]c1=O	-8	3	-6	0	2	18
CC=Cc1ccc2n(c1=O)C[C@H]1[C@H](CO)[C@@H](C(=O)NCCc3ccccc3)N(C(=O)CC)[C@@H]21 (mixture of isomers)	nt	nt	nt	-9	nt	nt
CNC[C@@H]1Oc2c(NS(=O)(=O)c3ccc(F)cc3)cccc2C(=O)N([C@H](C)CO)C[C@H]1C	nt	nt	nt	15	nt	nt
COc1ccccc1C(=O)NNC(=O)c1ccccc1[N+](=O)[O-]	-4	-3	-12	7	-3	8
O=C(Oc1ccc(/C=N/n2cnnc2)cc1)c1cccc([N+](=O)[O-])c1	10	3	56*	73*	4	-20
O=C(CN1CCC(n2nnc3cc(C(F)(F)F)ccc32)CC1)Nc1ccc2c(c1)OCCO2	75*	16	64*	nt	-32	-32
CCCCC1C(=O)CC[C@H]2[C@@H]1CC(=O)[C@@H]2C/C=C\CCCC(=O)O (stereo partly specified)	18	0	-2	nt	40	72*
Nc1[nH]n(-c2ccccc2)c(=O)c1N=Nc1ccc2c(c1)OCO2	-5	-34	-25	-90	-3	0
Cc1ccc(C=Nc2ccccc2C(=O)Nc2ccccc2)cc1	-6	-1	-55	22	0	6
Cc1noc(C)c1NC(=O)N(C)C[C@H]1Oc2ncc(C#CC3CCCCC3)cc2C(=O)N([C@@H](C)CO)C[C@H]1C	nt	nt	nt	16	nt	nt
CC(=O)N1CC2(C1)[C@@H](c1ccccc1)[C@H](CO)N2C(=O)c1ccncc1	nt	nt	nt	-28	nt	nt
Cc1ccc(C(=O)NNC(=O)c2ccc(-n3cncn3)c([N+](=O)[O-])c2)cc1	-6	9	11	17	-2	-9
CCOC(=O)N/N=C/c1ccc(N(CC)CC)cc1O	-53	-14	-32	-70	5	24
C[C@H]1CCCCO[C@@H](CN(C)C)[C@@H](C)CN([C@@H](C)CO)C(=O)c2cc(NC(=O)C3CCCCC3)ccc2O1	nt	nt	nt	9	nt	nt
Cn1cc(S(=O)(=O)Nc2ccc3c(c2)OCCO3)cn1	70*	9	62*	13	-62*	-67
O=C(C[C@H]1C=C[C@@H](NC(=O)c2cccnc2)[C@H](CO)O1)NCCN1CCCCC1	nt	nt	nt	3	nt	nt
CC(=O)Nc1ccc(N/C=C/C(=O)c2ccccc2)cc1	-13	-26	-38	-40	2	10
O=C(NC1CCSc2ccccc21)c1ccccc1Cl (stereo unspecified)	-5	-3	-13	-16	40	68*
Cc1cnc(NC(=O)c2sc3ccccc3c2Cl)s1	85*	17	49	?	-15	-8
Nc1nonc1-n1nnc(C(=O)N/N=C/c2cccc(Cl)c2)c1-c1cccs1	51*	-1	6	3	-5	14
SMILES	TWEAK-Fn14 inh	EBV LMP1 NFkB	TROY NFkB inh	LGR2 inh	HSF1 inhib	HSF-1 act
CC(=C/c1ccccc1)/C=N/n1c(-c2ccncc2)n[nH]c1=S	78*	56*	52*	17	-44	-38
COc1ccc(/C(N)=N/OC(=O)COc2ccccc2Cl)cc1	-30	-17	-83	-54	32	58*
N#Cc1nc(COc2ccccc2)oc1N1CCN(Cc2ccccc2)CC1	-20	10	5	nt	12	18
COc1ccc(NC(=O)Nc2nnc(-c3cccs3)s2)cc1	-33	-38	-59	-55	13	23
Cc1ccc(S(=O)(=O)N(C)C[C@H]2OCCCC[C@H](C)Oc3ccc(NS(=O)(=O)c4c(C)noc4C)cc3C(=O)N([C@@H](C)CO)C[C@H]2C)cc1	nt	nt	nt	7	nt	nt
CC(C)(C)c1ccc(/C=N/N2C(=O)CSC2=S)cc1	68*	-2	38	-5	-77*	-79
CC(C)=CCc1c(O)cc2oc3c(CC=C(C)C)c(O)c(O)c(CC=C(C)C)c3c(=O)c2c1O	82*	2	58*	nt	8	1
Cc1ccc2nc(-c3ccc4c(c3)NC(=O)CO4)cn2c1	-11	1	6	-20	33	64*
CCn1c(SCC(=O)c2ccc(Cl)cc2)nnc1-c1cccs1	-4	1	-20	nt	6	-7
O=C(Nc1nc2ccccc2[nH]1)c1ccccc1	79*	6	40	nt	-1	32
O=C1C(=Cc2ccccc2[N+](=O)[O-])Cc2ccccc21	95*	12	12	4	nt	nt
CC(=O)NCCc1ccc(C(=O)COC(=O)c2cccs2)cc1	61*	-7	48	nt	nt	nt
O=C(C1CCOCC1)N1CC(=O)N2[C@H](CO)[C@H](c3ccc(C#CC4CCCC4)cc3)[C@H]2C1	nt	nt	nt	8	nt	nt
CC(C)Nc1nnc(SCC(=O)c2c(N)n(Cc3ccccc3)c(=O)n(C)c2=O)s1	19	64*	-15	nt	1	-8
COc1ccccc1NC(=O)Nc1ccc2c(c1)C(=O)N(C)C[C@@H](OC)[C@@H](C)CN(C)[C@@H](C)CO2	nt	nt	nt	1	nt	nt

Bioassay records as filed in PubChem.
